Test results published in PubChem BioAssay AID1851 (National Center for Advancing Translational Sciences (NCATS), 2009).
Among all 16,000 compounds or so, about 4,000 (25%) were called active. About 26% were inconclusive and are not listed. Calls follow the shape of the dose curve; as a rule, active = well fitted curve in the direction sought with a large enough effect; inconclusive = small, poorly fitted or top-dose-only effect, or effect the other way; inactive = no such curve, though single readings can be large or run the other way. Not all results are given here.

Target: Cytochrome P450 2C9 (Homo sapiens) (UniProt P11712)
Sequence (P11712 whole entry, looked up): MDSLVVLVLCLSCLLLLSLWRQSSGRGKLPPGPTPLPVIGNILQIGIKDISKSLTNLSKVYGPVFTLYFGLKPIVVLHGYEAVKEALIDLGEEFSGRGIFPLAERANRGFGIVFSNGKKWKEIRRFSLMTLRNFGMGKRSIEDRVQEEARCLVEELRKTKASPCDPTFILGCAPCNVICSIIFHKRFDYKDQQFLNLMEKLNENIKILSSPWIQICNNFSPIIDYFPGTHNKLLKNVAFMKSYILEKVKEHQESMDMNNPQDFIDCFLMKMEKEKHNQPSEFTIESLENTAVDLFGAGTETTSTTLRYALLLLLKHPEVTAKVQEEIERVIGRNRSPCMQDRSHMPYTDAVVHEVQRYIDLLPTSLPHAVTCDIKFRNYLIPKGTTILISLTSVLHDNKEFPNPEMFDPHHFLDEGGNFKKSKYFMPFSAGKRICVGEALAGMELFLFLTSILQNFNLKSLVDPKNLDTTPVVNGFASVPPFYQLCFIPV
Assay: Cytochrome panel assay with activity outcomes
Conditions: recombinant CYP, pro-luciferin dealkylation, luminescence, p450-cyp2c9; series mostly up to 57.1 µM
% is scaled to controls: 0 for no effect and ±100 for the full control effect.

SMILES | activity, negative = inhibition | AC50
CSc1cccc(NC(=O)Cn2cccc2)c1 |  | 20 µM (active)
O=C(CCc1nc2ccccc2c(=O)[nH]1)OCC(=O)N1CCN(S(=O)(=O)c2ccccc2)CC1 |  | inactive
CCn1cc(C(=O)O)c(=O)c2cnc(N3CCNCC3)nc21 | 12.3% [at 25.6 µM] (inactive) | 
Nc1ncnc2c1ncn2C[C@@H](O)C(=O)O | -0.945% [at 11.4 µM] (inactive) | 
CS(=O)(=O)c1ccc([C@H](O)[C@H](CO)NC(=O)C(Cl)Cl)cc1 |  | inactive
COc1cccc(Nc2ncc3nc(-c4cccs4)c(=O)n(-c4ccccc4)c3n2)c1 |  | inactive
Cn1c(=O)c2c(ncn2C[C@@H](O)CO)n(C)c1=O | -18.6% [at 25.6 µM] (inactive) | 
COc1ccc(O[C@H]2C=C[C@@H](c3ccccc3)O[C@H]2CO/N=C(/C)CCC(=O)OC[C@@H]2O[C@H](C#Cc3ccccc3)C=C[C@@H]2Oc2ccc(C)cc2)cc1 | -16.6% [at 11.4 µM] (inactive) | 
COc1ncc2nc(-c3ccccc3)c(=O)n(C)c2n1 |  | inactive
CCOc1ccc(NC2=NCC(=O)N2Cc2cccs2)cc1 |  | 17.8 µM (active)
O=c1cnc2cnc(Nc3ccccc3)nc2n1C[C@H]1CCCO1 |  | inactive
COC(=O)C1=C(C)Nc2ncnn2C1c1cccnc1 (configuration not stated) |  | inactive
N[C@@H](CSCc1ccc(I)cc1)C(=O)O | 12.7% [at 11.4 µM] (inactive) | 
O=C(NCCNC[C@@H](O)COc1ccc(O)cc1)N1CCOCC1 |  | inactive
O=C1[C@H]2[C@H]3[C@H](O)[C@H](O)C/C(=N/OCc4ccccc4)[C@H]3CC[C@@H]2C(=O)N1C[C@@H]1CCCO1 | -4.81% [at 11.4 µM] (inactive) | 
CC[C@H](c1ccc(O)cc1)[C@@H](CC)c1ccc(O)cc1 |  | 5.01 µM (active)
COc1c(/C=N/Nc2nc(N3CCCCC3)nc(N3CCCCC3)n2)cccc1[N+](=O)[O-] |  | inactive
CN1CCN(c2ncc3nc(-c4ccc(Cl)cc4)c(=O)n(CCC#N)c3n2)CC1 |  | inactive
COc1ccc(N2CC(C(=O)OCC(=O)c3cccc(OC)c3)CC2=O)cc1 (configuration not stated) |  | 17.8 µM (active)
CC(C)(C[C@@]1(C)NC(=O)NC1=O)OCc1ccccc1 | 9.56% [at 11.4 µM] (inactive) | 
C#CCCCO/N=C1/[C@H]2O[C@@H]2[C@@H](O)[C@H]2[C@H]1CCn1c(=O)n(C)c(=O)n12 | 4.28% [at 11.4 µM] (inactive) | 
COc1ccc(-n2c(=O)c(C)nc3cnc(N(C)C)nc32)cc1 |  | inactive
NC(N)=NC(=O)c1nc(Cl)c(N)nc1N |  | inactive

SMILES | activity, negative = inhibition | AC50
CC[C@@H](CS(=O)(=O)O)[N+](=O)[O-] | 5.26% [at 11.4 µM] (inactive) | 
Cc1ccc(N2CCN(CCC(=O)O)CC2)cc1 | 10.3% [at 11.4 µM] (inactive) | 
Cc1ccc(CSc2nnc(C(F)(F)F)n2Cc2ccc(F)cc2)cc1 |  | 4.47 µM (active)
COc1ccc(-c2ccc(=N)n(CCCC(=O)O)n2)cc1 |  | 3.16 µM (active)
COCc1nc2c([nH]1)c(=O)n(C)c(=O)n2CC(C)C |  | inactive
CCOC(=O)NNc1nncc2ccccc12 |  | inactive
Cc1ccc(-c2noc(CN3CCN(C(c4ccccc4)c4ccccc4)CC3)n2)cc1 |  | 5.01 µM (active)
c1cnc(N2CCN(Cc3ccc4c(c3)OCO4)CC2)nc1 |  | inactive
Cc1ccccc1[C@@H](OCCN(C)C)c1ccccc1 |  | inactive
O=c1c(-c2cccc(Cl)c2)nc2cncnc2n1C1CC1 |  | inactive
Cc1nc(SCC(=O)Nc2c(C)nn(C)c2C)c2cnn(-c3ccccc3)c2n1 |  | 2.51 µM (active)
Nc1ccc(Sc2cnn(-c3ccccc3)c(=O)c2Cl)cc1 |  | 1 µM (active)
CCN(CC)C(=O)c1ccc(O)c(OC)c1 | 3.47% [at 25.6 µM] (inactive) | 
CNCCC=C1c2ccccc2C=Cc2ccccc21 | 15.2% [at 25.6 µM] (inactive) | 
CC(C)n1cc(/C=C2/SC(=O)N(CC(=O)Nc3ccc4c(c3)OCO4)C2=O)c2ccccc21 |  | 3.98 µM (active)
C/C(=N\NC(=O)c1cccc(F)c1)c1ccc(Br)s1 |  | inactive
COc1ccccc1CN1CC2(CCN(S(C)(=O)=O)CC2)C1 |  | inactive
C#CCCCO/N=C1/C[C@@H](O)[C@@H](O)[C@@H]2[C@@H]3C(=O)N(C[C@@H]4CCCO4)C(=O)[C@H]3CC[C@H]12 | -17.1% [at 11.4 µM] (inactive) | 
C=C1C(=O)C=C2CN(C(=O)c3ccccc3)[C@@](Cc3ccc(F)cc3)(C(=O)OC)[C@@H]12 |  | 3.98 µM (active)
CC(C)N=c1cc2n(-c3ccc(Cl)cc3)c3ccccc3nc-2cc1Nc1ccc(Cl)cc1 |  | inactive
COc1ccccc1-c1ccc2ncnc(NCc3ccccc3)c2c1 |  | 0.501 µM (active)
CCN(CC)S(=O)(=O)c1ccc(C(=O)Nc2ncn(Cc3ccccc3)n2)cc1 |  | 11.2 µM (active)
CCN1C(=O)[C@H]2[C@H]3[C@H](O)[C@H](O)C/C(=N/OC[C@@H](O)[C@H]4O[C@H]5OC(C)(C)O[C@H]5[C@@H]4O)[C@@H]3CC[C@@H]2C1=O | 11.9% [at 11.4 µM] (inactive) | 

SMILES | activity, negative = inhibition | AC50
Cc1ccc2nc(-c3ccc(NC(=O)c4ccc(N)cc4)c(S(=O)(=O)O)c3)sc2c1 | -3.37% [at 11.4 µM] (inactive) | 
CSC(N)=NCCC[C@@H](N)C(=O)O |  | inactive
CN(C)Cc1ccc(O)c(CN(C)C)n1 | 7.12% [at 11.4 µM] (inactive) | 
COc1ccc2nccc(C(=O)O)c2c1 |  | inactive
O=[N+]([O-])C1=CC=C2C(=NC3(CCCCC3)N2O)C1=NC1CCCCC1 |  | 3.55 µM (active)
COc1ccc(COC(=O)N/N=C2/C[C@@H](O)[C@@H](O)[C@@H]3[C@@H]4C(=O)N([C@@H](C)c5ccccc5)C(=O)[C@H]4CC[C@H]23)cc1 | 0.0971% [at 11.4 µM] (inactive) | 
O=C(CSc1n[nH]c(-c2ccccc2O)n1)N1CCCc2ccccc21 |  | 1.12 µM (active)
COc1ccc(-c2cc(C(F)(F)F)nc(SCc3cccc(C(=O)O)c3)n2)cc1 |  | 7.94 µM (active)
Nc1ncnc2c1ncn2[C@H]1O[C@@H](C(=O)OCCO)[C@@H](O)[C@H]1O | -1.34% [at 11.4 µM] (inactive) | 
CC[N+](C)(CC)CCOC(=O)C1c2ccccc2Oc2ccccc21 |  | inactive
CN(C)C(=O)c1ccc(-c2cncnc2Nc2ccccc2)cc1 | -3.51% [at 2.29 µM] (inactive) | 
O=C(O)c1[nH]c2c([N+](=O)[O-])cc([N+](=O)[O-])cc2c1C(=O)O |  | 3.16 µM (active)
CCCCCn1c(CN2CCCCC2C)nc2c1c(=O)n(C)c(=O)n2C (configuration not stated) |  | 15.8 µM (active)
c1ccc2c(c1)c1ccccc1n2Cn1c2ccccc2c2ccccc21 | -11.7% [at 11.4 µM] (inactive) | 
CC(C)(S)[C@H](N)C(=O)O | 3.44% [at 11.4 µM] (inactive) | 
CCCC[C@@H]1C[C@H]1C(NC(=O)c1ccco1)c1ccc(-c2ccccc2)cc1 (some centres not stated) |  | 3.16 µM (active)
CCS(=O)(=O)N1CCC(C(=O)NCC2CCCO2)CC1 (configuration not stated) |  | inactive
COc1cc2ccccc2cc1C(=O)Nc1ccc(S(=O)(=O)Nc2cc(C)on2)cc1 |  | 12.6 µM (active)
O=C(c1csnn1)N1CCC2(CC1)CCN(c1ccccc1)CC2 |  | inactive
C=CCn1c(SCc2ccc3c(c2)OCO3)nc2scc(-c3ccco3)c2c1=O |  | inactive
CCOC(=O)N1CCN(C(=O)c2ccc3nc(N4CCC(C)CC4)sc3c2)CC1 |  | 2.51 µM (active)
Cc1ccc(/C(C#N)=C/c2cccc([N+](=O)[O-])c2)cc1 | -10.5% [at 11.4 µM] (inactive) | 
c1cc(-c2sc(-c3ccncc3)c(-c3ccncc3)c2-c2ccncc2)ccn1 |  | 2 µM (active)

SMILES | activity, negative = inhibition | AC50
O=C(O)C[C@H](Cc1ccccc1Cl)C(=O)O | 2.18% [at 11.4 µM] (inactive) | 
CC1=NOC(=O)/C1=C\c1ccc(-c2ccc(Cl)cc2Cl)o1 |  | 10 µM (active)
CCCCn1c(SCc2c(C)noc2C)nc2cc(S(N)(=O)=O)ccc21 |  | 10 µM (active)
CCCCC1CCC(c2nc(-c3ccccn3)no2)CC1 (configuration not stated) |  | 14.1 µM (active)
O=S(=O)(c1ccc(Cl)s1)N1CCc2ccccc2C1 |  | 28.2 µM (active)
COc1ccc(NC(=O)/C(=C\c2cc(OC)c(OC)cc2[N+](=O)[O-])NC(=O)c2ccccc2)cc1 |  | 7.94 µM (active)
CCOC(=O)c1cc2sc(C)cc2n1CCCN1C(=O)c2ccccc2C1=O |  | 3.55 µM (active)
Cc1ccc(S(=O)(=O)N/N=C/c2ccc(OC3CSC3)cc2)cc1 |  | 1.41 µM (active)
O=c1c(-c2cc(F)cc(F)c2)nc2cnc(N3CCNCC3)nc2n1C1CC1 |  | 0.158 µM (active)
Cc1ccc(NS(=O)(=O)c2cc(C(=O)N3CCc4ccccc4C3)ccc2Cl)cc1 |  | 2.51 µM (active)
COc1cccc(-c2cc(N(C)Cc3ccco3)ncn2)c1 | -6.29% [at 2.29 µM] (inactive) | 
CN1CCc2cc(Cl)c(O)cc2[C@H](c2ccccc2)C1 |  | inactive
COc1cccc(-c2ccc3ncnc(N(C)C)c3c2)c1 | -9.73% [at 2.29 µM] (inactive) | 
O=C(O)c1cc2ccccc2c(Cc2cc3ccccc3c(C(=O)O)c2O)c1O (tested in a mixture with another compound) |  | inactive
NC(N)=NN=Cc1c(Cl)cccc1Cl |  | inactive
O=C1c2ccccc2C(=O)N1CCCSc1ccccc1 | -22.7% [at 11.4 µM] (inactive) | 
Cc1ccc2nc(NC(=O)COC(=O)CSc3nc(C)cc(C)n3)sc2c1 |  | 3.98 µM (active)
CCCCNC(=O)C1CCN(Cc2ccccn2)CC1 |  | inactive
CC1(C)CC(=O)C(CCCN2C(=O)c3ccccc3C2=O)C(=O)C1 |  | 17.8 µM (active)
N[C@H](C(=O)O)c1nn[nH]n1 |  | inactive
Cn1c(C(F)(F)F)nc2c(=O)oc3ccccc3c21 |  | inactive
Cc1cccc(Nc2ccccc2C(=O)O)c1C |  | 7.94 µM (active)
Cc1ccc2[nH]c3c(c2c1)CN(C(=O)CN1c2ccc(F)cc2CCC1C)CC3 (configuration not stated) |  | 10 µM (active)
